Measured values as given in PubChem BioAssay (NCATS).
“And” between values parts separate entries of the source, which are not always exact repeats. Identical values can stand only once. Results filed as inconclusive are left out. Unmarked numbers belong to inactive results. The source made the active and inactive calls. Calls come from the whole dose curve; as a rule, active = well fitted cell-killing curve with a large enough effect; inconclusive = small, poorly fitted or top-dose-only effect; inactive = flat fitted curve, though single readings scatter.

experiment: Cellular viability qHTS for adrenocortical cancer (ACC) cell line SW-13 (AID 1963989); conditions: SW-13 ACC cells viability, CellTiter-Glo, 48 h; activity (max response): hits give low values; note: nearly all actives have a fitted effect of over 65% in size;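 for activity (max response): cells grown in serum-free medium with ITS supplement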
Excerpt: PI: Naris Nilubol, MD Surgical Oncology Program, National Cancer Institute (NCI) National Institute of Health (NIH), Bethesda, Maryland Adrenocortical cancer (ACC) is a rare malignancy with poor survival outcomes and few treatment options. Currently, mitotane is the only FDA-approved therapy for ACC. Although adjuvant radiation therapy is rarely utilized, it has the potential to improve survival in select cases. Through a quantitative high-throughput drug screen (qHTS), we identified auranofin (AF), a thioredoxin reductase (TXNRD) inhibitor, as a promising candidate drug. This study aims to evaluate whether AF can enhance the efficacy of radiation therapy in the treatment of ACC. Two human ACC cell lines, SW-13 and NCI-H295R, were screened using the National Center for Advancing Translational Sciences (NCATS) Pharmaceutical Collection (NPC) and the Mechanism Interrogation PlatE (MIPE) library (~4,991 compounds). CellTiter-Glo (Cat # G7570, Promega, Madison, WI) was utilized to measure cell viability. Described herein are the results of the corresponding viability assay.
PROTOCOL TABLE (as described by Inglese J, Shamu CE and Guy RK. 2007) SEQUENCE No. (e.g., 1, 2, 3, etc.); […] (e.g., Cells, Incubation, Reagent, etc.); VALUE; DESCRIPTION. 1; Cells; 5 uL; white, solid-bottom, 1536-well tissue-culture treated plates. 2; Time; overnight culture at 37C with 5% CO2. 3; Compounds and control; 23 nL; Kalypsis pin tool (Wako USA) equipped with a 1536-well pin head to transfer to the assay plates. 4; Time; 48 hours; 37C with 5% CO2. 5; Reagent; 4 uL; CellTiter-Glo luminescent substrate mix. 6; Time; 20 min at room temperature. 7; Detection; Luminescence; ViewLux plate reader NOTES (numbers refer to Sequence numbers above) 1. SW13 cells were harvested from a T175 flask and resuspended in ITS-supplemented DMEM serum-free medium at a concentration of 300 000 cells/mL. Then 5 uL of resuspended cells were dispensed into each well of white, solid-bottom, 1536-well tissue-culture-treated plates using a multidrop combi dispenser. The plates were covered with stainless steel gasket lids. 2-3. The plates were cultured overnight at 37C with 5% CO2. Twenty-three nL of compounds (eight selected concentrations from the NPC / MIPE) or positive control (10 mM stock of bortezomib) in DMSO was transferred to each well of the assay plate using a pin tool (Kalypsys, San Diego, CA, USA). The final concentration of the compounds in the 5 uL assay volume ranged from 0.5 nM to 46 uM. 4-6. After 48 hours of incubation at 37C and 5% CO2, 4 uL of CellTilter-Glo luminescent substrate mix (Promega, Madison, WI, USA) was added to each well. Then the plates were incubated for 20 minutes at room temperature. 7. After incubation, luminescence was measured using a ViewLux plate reader (PerkinElmer, Waltham, MA, USA) with a clear filter was used to measure the number of metabolically competent cells. To determine compound activity in the qHTS assay, the titration-response data for each sample was plotted and modeled by a four-parameter logistic fit yielding IC50 and efficacy (maximal response) values. […] REFERENCES: Inglese J, Shamu CE and Guy RK, Reporting data from high throughput screening of small molecule libraries, Nature Chemical Biology, 2007, 3(8): 438-441. doi.org/10.1038/nchembio0807-438.
% is set by controls: 0 for no effect and ±100 for the full control effect.

Compound	activity (max response)	Potency
CC(=O)[C@@]1(O)CC[C@H]2[C@@H]3C[C@H](C)C4=CC(=O)CC[C@]4(C)[C@H]3CC[C@@]21C	-1.82%	–
CC(C(=O)O)c1cccc(C(=O)c2ccccc2)c1 (stereo not given)	3.98% and 6.3%	–
CCc1cc(C(N)=O)ccc1-n1nc(C(C)C)c2c(-n3cnc(-c4cnn(C)c4)c3)ccnc21	–	2.82 µM (active)
Nc1c2c(nc3ccccc13)CCCC2	-1.99% and -7.86%	–
O=c1cc(-c2cccc3c2Sc2ccccc2S3)oc(N2CCOCC2)c1	–	28.2 µM (active)
CC1=C(C(=O)Nc2cc3cn[nH]c3cc2F)C(c2ccc(C(F)(F)F)cc2)CC(=O)N1 (stereo not given)	5.03%	–
O=C(Nc1cccc(C(F)(F)F)c1)Nc1cc(S(=O)(=O)NC2CC2)ccc1-c1ccsc1	–	28.2 µM (active)
COc1cc(C)[nH]c(=O)c1CN1CCc2c(Cl)cc([C@H](OC)C3COC3)c(Cl)c2C1=O	-0.836%	–
CC(c1cc2ccccc2s1)N(O)C(N)=O (stereo not given)	-61.3%	–
O=C1NC(=O)[C@@]2(CCOc3ccc(F)cc32)N1	3.16%	–
O=C(O)COC(=O)Cc1ccccc1Nc1c(Cl)cccc1Cl	7.51%	–
NC(=O)NC(=O)Cc1ccccc1	-0.635%	–
CC1Oc2cc(cnc2N)-c2c(nn(C)c2C#N)CN(C)C(=O)c2ccc(F)cc21 (stereo not given)	-20%	–
CNC1CCC(N(Cc2cccc(-c3ccncc3)c2)C(=O)c2sc3c(F)ccc(F)c3c2Cl)CC1 (stereo not given)	–	10 µM (active)
Cc1cccc(-c2[nH]ncc2-c2ccc(F)c(-c3cnn(CCO)c3)c2)n1	-6.75%	–
O=c1oc2c(O)c(O)cc3c(=O)oc4c(O)c(O)cc1c4c23	9.27% and 2.22%	–
Clc1ccc2c(c1)C(N1CCNCC1)=Nc1ccccc1O2	-1.69%	–
O=C(NC1CC1)c1cccc(-c2ccc3c(NC(=O)C4CC4)n[nH]c3c2)c1	–	3.55 µM (active)
COc1cc2nc(N(C)CCCNC(=O)C3CCCO3)nc(N)c2cc1OC (stereo not given)	-10.5%	–
Cc1cnc(Nc2ccc(OCCN3CCCC3)cc2)nc1Nc1cccc(S(=O)(=O)NC(C)(C)C)c1	–	12.6 µM (active)

Compound	activity (max response)	Potency
c1ccc(-c2oc3ncnc(NC[C@@H]4CCCO4)c3c2-c2ccccc2)cc1	-50.5%	–
CCCCCCCCOc1ccc(C(=O)c2ccccc2)c(O)c1	12.8%	–
Cn1ncc(NC(=O)c2nc(-c3c(F)cccc3F)sc2N)c1N1CC[C@@H](N)[C@H](F)CC1	–	25.1 µM (active)
CCN1CCN(c2ccc(Nc3cc(N(C)C(=O)Nc4c(Cl)c(OC)cc(OC)c4Cl)ncn3)cc2)CC1	-7.03%	–
CN(C)CCC[C@@]1(c2ccc(F)cc2)OCc2cc(C#N)ccc21	-9.39%	–
CCOC(=O)c1ccc(NC(=O)CN2CCCCC2)cc1	-5.52%	–
COC(=O)/C=C(/C)N	13.3%	–
O=C1NC(=O)C(c2ccccc2[N+](=O)[O-])=C1Nc1ccc(O)c(Cl)c1	-17.3%	–
COc1ccc(/C(C)=C/C(=O)O)c(OC)c1	9.2%	–
COc1cc2c(cc1OC)[C@@H]1CC(=O)[C@@H](CC(C)C)CN1CC2	-4.64%	–
CCCCC1=NC2(CCCC2)C(=O)N1Cc1ccc(-c2ccccc2-c2nn[nH]n2)cc1	8.5%	–
CCc1c(-c2ccccc2C)nc2c(C#N)c[nH]n2c1=O	6.89% and 1.74%	–
COC1CC(C(=O)c2ccc3c(N)ncc(-c4ccc(-c5cnn(C)c5)cc4)c3n2)C1 (stereo not given)	-16.1%	–
Cc1nc(Nc2ncc(C(=O)Nc3c(C)cccc3Cl)s2)cc(N2CCN(CCO)CC2)n1	–	1.84 µM (active) and 1.41 µM (active)
O=C(O)CN1C(=O)c2cccc3cccc(c23)C1=O	-3.53%	–
CCCS(=O)c1ccc2nc(NC(=O)OC)[nH]c2c1 (stereo not given)	–	25.1 µM (active)
CCNC(=O)Nc1ncc(-c2cc(-c3c(C)cc(OC)cc3C)nc(-c3cnccn3)n2)s1	-7.82%	–
CN(C)N(C)C(=O)[C@@]1(Cc2ccccc2)CCCN(C(=O)[C@@H](Cc2c[nH]c3ccccc23)NC(=O)C(C)(C)N)C1	-15.4%	–
COc1ccc([C@@H]2CNC(=O)C2)cc1OC1CCCC1	-15.2%	–
O=C(O)c1ccccc1C(=O)Nc1ccc(S(=O)(=O)Nc2nccs2)cc1	-9.68%	–
